Data as given in PMC7826789 (International Journal of Molecular Sciences, 2021).

What was measured:
Details in all cases: Compound Concentration (nM):1000
[1] = system: PIK3CB
[2] = system: PIK3CD
[3] = system: PIK3CG
[4] = system: T1, PIK4CB
T1 construct: gene PI4KB

[5] = system: PIKFYVE
[6] = system: PIM1
[7] = system: PIM2
[8] = system: PIM3
[9] = system: PIP5K1A
[10] = system: PIP5K1C
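Also: KINOMEscan scanMAX binding as percent activity remaining versus control; lower means stronger binding.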

Structure (SMILES): COc1cccc(-n2ncc3c(N/N=C/c4ccncc4)ncnc32)c1 [GW784752X]
- Percent Control [1]: 94%
- Percent Control [2]: 100%
- Percent Control [3]: 54%
- Percent Control [4]: 90%
- Percent Control [5]: 18%
- Percent Control [6]: 100%
- Percent Control [7]: 100%
- Percent Control [8]: 100%
- Percent Control [9]: 86%
- Percent Control [10]: 79%

Structure (SMILES): Cc1cc(O)cc(C)c1/C=C/c1cncc(C(N)=O)c1 [GW435821X]
- Percent Control [1]: 100%
- Percent Control [2]: 81%
- Percent Control [3]: 100%
- Percent Control [4]: 100%
- Percent Control [5]: 100%
- Percent Control [6]: 100%
- Percent Control [7]: 100%
- Percent Control [8]: 100%
- Percent Control [9]: 100%
- Percent Control [10]: 67%

Structure (SMILES): COc1ccc2[nH]c3c4[nH]c5ccc(OC)cc5c4c4c(c3c2c1)C(=O)NC4=O [GW296115X]
- Percent Control [1]: 88%
- Percent Control [2]: 64%
- Percent Control [3]: 87%
- Percent Control [4]: 100%
- Percent Control [5]: 0%
- Percent Control [6]: 46%
- Percent Control [7]: 0.5%
- Percent Control [8]: 2.6%
- Percent Control [9]: 100%
- Percent Control [10]: 81%

Structure (SMILES): Nc1ncnc2occ(-c3ccc(NC(=O)Nc4cc(C(F)(F)F)ccc4F)cc3)c12 [GW770249X]
- Percent Control [1]: 100%
- Percent Control [2]: 100%
- Percent Control [3]: 100%
- Percent Control [4]: 100%
- Percent Control [5]: 95%
- Percent Control [6]: 100%
- Percent Control [7]: 100%
- Percent Control [8]: 100%
- Percent Control [9]: 100%
- Percent Control [10]: 90%

Structure (SMILES): COc1ccccc1-c1cc(/C=C2\C(=O)Nc3ncc(Br)cc32)cc(Br)c1O [GW442130X]
- Percent Control [1]: 80%
- Percent Control [2]: 64%
- Percent Control [3]: 65%
- Percent Control [4]: 68%
- Percent Control [5]: 30%
- Percent Control [6]: 100%
- Percent Control [7]: 96%
- Percent Control [8]: 100%
- Percent Control [9]: 86%
- Percent Control [10]: 100%

Structure (SMILES): COc1ccc2cc(-c3c(-c4ccncc4)nc(-c4ccc(S(C)(=O)=O)cc4C)n3C)ccc2c1 [SB-633825]
- Percent Control [1]: 94%
- Percent Control [2]: 100%
- Percent Control [3]: 79%
- Percent Control [4]: 69%
- Percent Control [5]: 100%
- Percent Control [6]: 78%
- Percent Control [7]: 97%
- Percent Control [8]: 80%
- Percent Control [9]: 95%
- Percent Control [10]: 100%

Structure (SMILES): CCS(=O)(=O)c1ccc(OC)c(Nc2ncc(-c3cccc(OC)c3)o2)c1 [GW580509X]
- Percent Control [1]: 100%
- Percent Control [2]: 93%
- Percent Control [3]: 100%
- Percent Control [4]: 40%
- Percent Control [5]: 91%
- Percent Control [6]: 100%
- Percent Control [7]: 100%
- Percent Control [8]: 100%
- Percent Control [9]: 100%
- Percent Control [10]: 17%

Structure (SMILES): COc1ccc(COc2ccc(Cc3cnc(N)nc3N)cc2OC)cc1 [GW632580X]
- Percent Control [1]: 93%
- Percent Control [2]: 100%
- Percent Control [3]: 77%
- Percent Control [4]: 100%
- Percent Control [5]: 100%
- Percent Control [6]: 100%
- Percent Control [7]: 91%
- Percent Control [8]: 100%
- Percent Control [9]: 94%
- Percent Control [10]: 100%

Structure (SMILES): COC(=O)Nc1nc2ccc(Oc3ccc(NC(=O)Nc4cc(C(F)(F)F)ccc4F)cc3)cc2s1.Cl [GW693917A]
- Percent Control [1]: 100%
- Percent Control [2]: 76%
- Percent Control [3]: 100%
- Percent Control [4]: 95%
- Percent Control [5]: 100%
- Percent Control [6]: 100%
- Percent Control [7]: 100%
- Percent Control [8]: 100%
- Percent Control [9]: 100%
- Percent Control [10]: 100%

Structure (SMILES): CCc1ccc(Oc2nccc(-c3c(-c4ccc(F)cc4)ncn3C3CCNCC3)n2)cc1 [SB-242719]
- Percent Control [1]: 99%
- Percent Control [2]: 72%
- Percent Control [3]: 95%
- Percent Control [4]: 100%
- Percent Control [5]: 100%
- Percent Control [6]: 100%
- Percent Control [7]: 100%
- Percent Control [8]: 100%
- Percent Control [9]: 87%
- Percent Control [10]: 100%

Structure (SMILES): COc1cccc(-c2c[nH]c3c(N/N=C/c4ccncc4)ncnc23)c1 [GW814408X]
- Percent Control [1]: 100%
- Percent Control [2]: 92%
- Percent Control [3]: 88%
- Percent Control [4]: 100%
- Percent Control [5]: 1.1%
- Percent Control [6]: 82%
- Percent Control [7]: 100%
- Percent Control [8]: 75%
- Percent Control [9]: 71%
- Percent Control [10]: 28%

Structure (SMILES): C/C(Nc1ccc(S(N)(=O)=O)cc1)=C1/C(=O)Nc2ccccc21 [GW335962X]
- Percent Control [1]: 100%
- Percent Control [2]: 95%
- Percent Control [3]: 100%
- Percent Control [4]: 100%
- Percent Control [5]: 100%
- Percent Control [6]: 91%
- Percent Control [7]: 95%
- Percent Control [8]: 89%
- Percent Control [9]: 96%
- Percent Control [10]: 84%

Structure (SMILES): Cl.O=S1CCN(Cc2ccc(-c3ccc4ncnc(Nc5ccc(OCc6ccccc6)c(F)c5)c4c3)o2)CC1 [GW576924A]
- Percent Control [1]: 96%
- Percent Control [2]: 100%
- Percent Control [3]: 100%
- Percent Control [4]: 100%
- Percent Control [5]: 86%
- Percent Control [6]: 100%
- Percent Control [7]: 100%
- Percent Control [8]: 100%
- Percent Control [9]: 100%
- Percent Control [10]: 67%

Structure (SMILES): Cl.O=C(O[C@H]1CN[C@H](C#Cc2cc3ncnc(Nc4ccc5c(cnn5Cc5ccccc5)c4)c3s2)C1)N1CCOCC1 [GSK200398A]
- Percent Control [1]: 100%
- Percent Control [2]: 100%
- Percent Control [3]: 100%
- Percent Control [4]: 100%
- Percent Control [5]: 100%
- Percent Control [6]: 100%
- Percent Control [7]: 100%
- Percent Control [8]: 100%
- Percent Control [9]: 100%
- Percent Control [10]: 99%

Structure (SMILES): COc1ccc2c(-c3ccnc(Nc4cccc(OC(F)(F)F)c4)n3)cnn2n1 [GW810372X]
- Percent Control [1]: 100%
- Percent Control [2]: 69%
- Percent Control [3]: 85%
- Percent Control [4]: 72%
- Percent Control [5]: 69%
- Percent Control [6]: 100%
- Percent Control [7]: 100%
- Percent Control [8]: 100%
- Percent Control [9]: 77%
- Percent Control [10]: 66%

Structure (SMILES): CCS(=O)(=O)c1ccc(OC)c(Nc2ncc(-c3cccc(F)c3)o2)c1 [GW621970X]
- Percent Control [1]: 100%
- Percent Control [2]: 100%
- Percent Control [3]: 100%
- Percent Control [4]: 100%
- Percent Control [5]: 100%
- Percent Control [6]: 100%
- Percent Control [7]: 100%
- Percent Control [8]: 100%
- Percent Control [9]: 99%
- Percent Control [10]: 28%

Structure (SMILES): NS(=O)(=O)c1ccc(N/N=C2\C(=O)Nc3ccc(C(=O)NCc4ccncc4)cc32)cc1 [GW300657X]
- Percent Control [1]: 81%
- Percent Control [2]: 77%
- Percent Control [3]: 100%
- Percent Control [4]: 83%
- Percent Control [5]: 84%
- Percent Control [6]: 100%
- Percent Control [7]: 100%
- Percent Control [8]: 100%
- Percent Control [9]: 100%
- Percent Control [10]: 51%

Structure (SMILES): CC1=C(C(=O)Nc2ccc3[nH]ncc3c2)C(c2ccc(Cl)c(Cl)c2)CC(=O)N1 (centres unmarked) [GSK299115A]
- Percent Control [1]: 75%
- Percent Control [2]: 100%
- Percent Control [3]: 93%
- Percent Control [4]: 80%
- Percent Control [5]: 100%
- Percent Control [6]: 83%
- Percent Control [7]: 100%
- Percent Control [8]: 91%
- Percent Control [9]: 86%
- Percent Control [10]: 100%

Structure (SMILES): CCn1c(-c2nonc2N)nc2c(C#CC(C)(C)O)nc(OCCNC)cc21.Cl [GSK949675]
- Percent Control [1]: 91%
- Percent Control [2]: 82%
- Percent Control [3]: 73%
- Percent Control [4]: 100%
- Percent Control [5]: 20%
- Percent Control [6]: 100%
- Percent Control [7]: 56%
- Percent Control [8]: 100%
- Percent Control [9]: 79%
- Percent Control [10]: 0%

Structure (SMILES): COc1cc2ncn(-c3cc(O[C@H](C)c4ccccc4Cl)c(C(N)=O)s3)c2cc1OC [GSK237701A]
- Percent Control [1]: 31%
- Percent Control [2]: 28%
- Percent Control [3]: 12%
- Percent Control [4]: 67%
- Percent Control [5]: 74%
- Percent Control [6]: 88%
- Percent Control [7]: 100%
- Percent Control [8]: 66%
- Percent Control [9]: 0%
- Percent Control [10]: 9.9%
